For 35 molecules, composite z-score results are on record in PubChem BioAssay.

The first experiment concerns Lefty1. Briefly: Lefty1 binders on small-molecule microarrays, primary screen, biochemical, small-molecule microarray, 635/667 nm fluorescence (AID 1139). As to conditions: small-molecule microarray binding, fluorescence 635/667; higher = more signal.
For the molecule `COCCOC(=O)N1C(=O)[C@@]2(c3cc(C#CCCO)ccc31)[C@H](c1ccc(OCCO)cc1)N1[C@H](c3ccccc3)[C@H](c3ccccc3)OC(=O)[C@H]1[C@@H]2C(=O)N1CCCCCCC1`, the composite z-score came out at 1.33. The same measure, in the same setting: under `COc1ccc([Si](C)(C)[C@@H]2[C@@H](CC(=O)N(CCO)Cc3ccccc3)O[C@]3(C(=O)N(Cc4ccc(N5C(=O)c6cccc7cccc5c67)cc4)c4ccccc43)[C@H]2C)cc1` stands 0.449; under `CCOC(=O)C1=CC[C@@H](c2ccc(OC)cc2)N(S(=O)(=O)c2ccc(C)cc2)[C@H]1CC`, 0.689; under `CN1C(=O)C2C(C1=O)C1C=C(c3ccc(CO)cc3)C2C(C2CC2)N1C` (configuration not stated), -0.617.

`C=C(CCCC)C(=O)CC[C@@H](OC(=O)c1ccccc1-c1ccccc1C(=O)O)c1ccccc1OCCO` came in with a composite z-score of 1.2. Same read-out and setting: then `C=C1C(=O)C=C2CN(C(=O)c3ccccc3)[C@@](Cc3ccc(OC)cc3)(C(=O)OC)[C@@H]12`, with 0.381; and `COC(=O)[C@@]1(Cc2ccc(F)cc2)[C@H]2c3cc(C(=O)N4CCCC4)n(CCc4ccccn4)c3C[C@H]2CN1C(=O)c1ccccc1`, with -1.03.

In the next experiment the test system is wheat germ agglutinin (Triticum aestivum), Alexa647-labelled. Briefly: wheat germ agglutinin binders on compound microarrays, profiling panel, artefact control for SMM control-protein annotation, biochemical, small-molecule microarray, 635/667 nm fluorescence (AID 1140).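 Further: score merges 667 nm feature emission with signal to noise over triplicate slides.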 To be noted: WGA-A647 binding, 635 nm fluorescence, higher = more signal.
The molecule `C=CCOC(=O)[C@H]1[C@@H]2C(=O)O[C@@H](c3ccccc3)[C@@H](c3ccccc3)N2[C@@H](c2ccc(OCCOC(=O)[C@H]3C[C@H]4C(=O)N[C@@H](CC(C)C)C(=O)N4[C@H]3c3ccc(O)cc3)cc2)[C@]12C(=O)Nc1ccccc12` showed a composite z-score of 0.624. Molecule `CCOC(=O)C1=C[C@@H](C(C)(C)C)N(S(=O)(=O)c2ccc(C)cc2)[C@H]1c1ccc(C#N)cc1` came in with a composite z-score of 1.08. With `C=CCOC(=O)[C@@H]1[C@H]2C(=O)O[C@H](c3ccccc3)[C@H](c3ccccc3)N2[C@H](c2ccc(OCCOC(=O)[C@H]3C[C@H]4C(=O)N[C@@H](CCCCN(C)C)C(=O)N4[C@H]3c3ccc(O)cc3)cc2)[C@@]12C(=O)Nc1ccc(I)cc12`, the composite z-score turned out to be 0.538. On the same count and under the same terms, then `COC(=O)[C@H](Cc1ccc(O)cc1)N[C@@H](/C=C/C1CC1)[C@H](O)Cc1ccccc1`, with -0.185; and `O=C(NCC(O)CO)C1N=C(c2ccc(OCCCO)cc2)N(c2ccccc2)O1` (configuration not stated), with 0.471; and `CCCc1cc2c(n1CCc1ccc(Cl)cc1)C(C)C1CN(C(=O)c3ccccc3)C(C)(C(=O)OC)C21` (configuration not stated), with 1.34. In the case of `CC(C)(C)OC(=O)CC[C@]1(C(=O)NCC(O)CO)N=C(c2ccc(OCCCO)cc2)O[C@H]1c1ccccc1N=[N+]=[N-]` (some centres not stated), the composite z-score stood at 1.3. In turn, `COc1ccc([Si](C)(C)[C@H]2[C@H](CC(=O)N3CCC[C@H]3CO)O[C@@]3(C(=O)N(Cc4ccc(N5CCCCC5=O)cc4)c4ccccc43)[C@@H]2C)cc1` came in with a composite z-score of 0.513. Same read-out and setting: under `CN1C(=O)[C@@H]2[C@@H](CC(COc3ccccc3)=C3[C@@H](CCc4ccccc4)OB(O)C[C@@H]32)C1=O` stands 0.469; under `CC(C)(C)N1CC=CC23O[C@@H]4C=CCCOC(=O)C4[C@H]2C(=O)N(CCCCCCO)[C@@H]3C1=O` (some centres not stated), -1.2.

`O=C1C=C(c2ccccc2)C(=O)C2=C1CC([C@H]1Oc3ccccc3S(=O)(=O)N3CCC[C@@H]13)=CC2` yielded a composite z-score of 0.145.

With `O=C(NCc1ccc(F)cc1)[C@H]1C[C@H]2C(=O)N3CCC[C@H]3C(=O)N2[C@H]1c1ccc(O)cc1`, the composite z-score was -0.554. As to `CC(=O)c1ccc(C(O)C2C=CC3C(=O)N(c4ccccc4)C(=O)C3N2Nc2ccc(C(C)C)cc2)cc1` (configuration not stated), the composite z-score turned out to be 1.17. `CCCCC(O)C1C=CC2C(=O)N(c3ccccc3)C(=O)C2N1Nc1ccc([N+](=O)[O-])cc1` (configuration not stated) yielded a composite z-score of 0.68.

Consider `O=C1[C@@H]2[C@@H](CC(COc3ccccc3)=C([C@H](O)CCc3ccccc3)[C@@H]2CO)C(=O)N1Cc1ccccc1`, for which the composite z-score is 0.124. For `COC(=O)[C@@]1(Cc2ccc(F)cc2)[C@H]2c3cc(C(=O)N(C)C)n(C)c3C[C@H]2CN1C(=O)c1ccccc1`, the composite z-score came to 0.229.

Turning to `C[N+](C)(C)CCCC[C@@H]1NC(=O)[C@H]2C[C@@H](C(=O)NCCCCCNC(=O)CS)[C@@H](c3cccc(OCCO)c3)N2C1=O`, the composite z-score stood at 0.343. With `COC(=O)C[C@H]1O[C@@]2(C[C@@H]1[Si](C)(C)C)C(=O)N(C)c1ccccc12`, the composite z-score worked out at 0.0729. Regarding `C=CCOC(=O)[C@H]1[C@@H]2C(=O)O[C@@H](c3ccccc3)[C@@H](c3ccccc3)N2[C@@H](c2ccc(OCCOC(=O)[C@@H]3C[C@@H]4C(=O)N[C@@H](CCCC[N+](C)(C)C)C(=O)N4[C@@H]3c3ccc(O)cc3)cc2)[C@]12C(=O)Nc1ccc(I)cc12`, the composite z-score worked out at 0.422. Consider `C=CC[C@@]1(C(=O)OC)N=C(c2ccc(OCCCO)cc2)O[C@@H]1c1ccccc1N=[N+]=[N-]`, for which the composite z-score is 0.874. `C=CC[C@@]1(C(=O)N(C)C)N=C(c2ccc(OCCCO)cc2)O[C@@H]1c1ccccc1CN=[N+]=[N-]` had a composite z-score of 1.12.

`CCCCCC1=C2CNC(CC(C)C)(C(=O)OC)C=C2C(C)C1=O` (configuration not stated) yielded a composite z-score of 0.955. `COc1ccc(C(O)C2C=CC3C(=O)NC(=O)C3N2Nc2ccc(Cl)cc2Cl)c2ccccc12` (configuration not stated) returned a composite z-score of 1.19. Consider `CCOC(=O)C[C@H]1[C@H](OC(=O)Cc2ccc3c(c2)OCO3)[C@@H](NC(=O)c2ccc3ccccc3n2)c2cc(OCCCO)ccc2N1C(=O)Cc1ccc(OC)cc1`, for which the composite z-score stood at 0.391. `CCCCC(O)C1C=CC2C(=O)N(c3ccccc3)C(=O)C2N1Nc1ccccc1` (configuration not stated) came in with a composite z-score of 1.17.

Turning to `COc1ccc([Si](C)(C)[C@@H]2[C@@H](CC(=O)N3CCC[C@H]3CO)O[C@]3(C(=O)N(Cc4ccc(N5CCOC5=O)cc4)c4ccccc43)[C@H]2C)cc1`, the composite z-score turned out to be 0.471. The molecule `CC(C)NC(=O)[C@@]1(c2ccc([N+](=O)[O-])cc2)CC(=O)N(CC23CC4CC(CC(C4)C2)C3)[C@@H]1c1ccc(CO)cc1` had a composite z-score of 0.738. Still for that read-out and setting: then `C=C(CCCC)/C(=C/C[C@H](OC(C)=O)c1cccc(OCCO)c1)c1cnc2ccccc2c1`, with 0.324; and `COCCOC(=O)N1C(=O)[C@@]2(c3cc(C#CCCO)ccc31)[C@H](c1ccc(OCCO)cc1)N1[C@H](c3ccccc3)[C@H](c3ccccc3)OC(=O)[C@H]1[C@@H]2C(=O)N1CCCCCCC1`, with 1.32. The molecule `COc1ccc([Si](C)(C)[C@@H]2[C@@H](CC(=O)N(CCO)Cc3ccccc3)O[C@]3(C(=O)N(Cc4ccc(N5C(=O)c6cccc7cccc5c67)cc4)c4ccccc43)[C@H]2C)cc1` showed a composite z-score of 0.934.

As to `CCOC(=O)C1=CC[C@@H](c2ccc(OC)cc2)N(S(=O)(=O)c2ccc(C)cc2)[C@H]1CC`, the composite z-score was 0.902.

In the case of `CN1C(=O)C2C(C1=O)C1C=C(c3ccc(CO)cc3)C2C(C2CC2)N1C` (configuration not stated), the composite z-score is -0.0515. For `C=C(CCCC)C(=O)CC[C@@H](OC(=O)c1ccccc1-c1ccccc1C(=O)O)c1ccccc1OCCO`, the composite z-score is -0.191. The molecule `C=C1C(=O)C=C2CN(C(=O)c3ccccc3)[C@@](Cc3ccc(OC)cc3)(C(=O)OC)[C@@H]12` came in with a composite z-score of 1.13.

`COC(=O)[C@@]1(Cc2ccc(F)cc2)[C@H]2c3cc(C(=O)N4CCCC4)n(CCc4ccccn4)c3C[C@H]2CN1C(=O)c1ccccc1` gave a composite z-score of 1.01.
